Compound: OC1CN(Cc2sccc12)C(=O)CCl
Assay: log2 ratio of Biotin-Ahx-Ub-VS probe labelling (compound/DMSO); higher = less target engagement, active = hit call of the paper (q ≤ 0.05, log2 ratio ≤ -1)
Settings: compound concentration: 50uM; treatment time: 3 h
Procedure: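 Round 2 competitive ABPP in HEK293T lysate. Purified HTC-D2B compounds were tested at 50 and 200 µM for 3 h, followed by Biotin-Ahx-Ub-VS enrichment and diaPASEF LC-MS/MS. Values are the average log2 ratio (compound/DMSO) from an unpaired t-test (n=3 treated, n=26 DMSO).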

Sequence of UniProt Q9H9J4 (Q9H9J4 whole entry): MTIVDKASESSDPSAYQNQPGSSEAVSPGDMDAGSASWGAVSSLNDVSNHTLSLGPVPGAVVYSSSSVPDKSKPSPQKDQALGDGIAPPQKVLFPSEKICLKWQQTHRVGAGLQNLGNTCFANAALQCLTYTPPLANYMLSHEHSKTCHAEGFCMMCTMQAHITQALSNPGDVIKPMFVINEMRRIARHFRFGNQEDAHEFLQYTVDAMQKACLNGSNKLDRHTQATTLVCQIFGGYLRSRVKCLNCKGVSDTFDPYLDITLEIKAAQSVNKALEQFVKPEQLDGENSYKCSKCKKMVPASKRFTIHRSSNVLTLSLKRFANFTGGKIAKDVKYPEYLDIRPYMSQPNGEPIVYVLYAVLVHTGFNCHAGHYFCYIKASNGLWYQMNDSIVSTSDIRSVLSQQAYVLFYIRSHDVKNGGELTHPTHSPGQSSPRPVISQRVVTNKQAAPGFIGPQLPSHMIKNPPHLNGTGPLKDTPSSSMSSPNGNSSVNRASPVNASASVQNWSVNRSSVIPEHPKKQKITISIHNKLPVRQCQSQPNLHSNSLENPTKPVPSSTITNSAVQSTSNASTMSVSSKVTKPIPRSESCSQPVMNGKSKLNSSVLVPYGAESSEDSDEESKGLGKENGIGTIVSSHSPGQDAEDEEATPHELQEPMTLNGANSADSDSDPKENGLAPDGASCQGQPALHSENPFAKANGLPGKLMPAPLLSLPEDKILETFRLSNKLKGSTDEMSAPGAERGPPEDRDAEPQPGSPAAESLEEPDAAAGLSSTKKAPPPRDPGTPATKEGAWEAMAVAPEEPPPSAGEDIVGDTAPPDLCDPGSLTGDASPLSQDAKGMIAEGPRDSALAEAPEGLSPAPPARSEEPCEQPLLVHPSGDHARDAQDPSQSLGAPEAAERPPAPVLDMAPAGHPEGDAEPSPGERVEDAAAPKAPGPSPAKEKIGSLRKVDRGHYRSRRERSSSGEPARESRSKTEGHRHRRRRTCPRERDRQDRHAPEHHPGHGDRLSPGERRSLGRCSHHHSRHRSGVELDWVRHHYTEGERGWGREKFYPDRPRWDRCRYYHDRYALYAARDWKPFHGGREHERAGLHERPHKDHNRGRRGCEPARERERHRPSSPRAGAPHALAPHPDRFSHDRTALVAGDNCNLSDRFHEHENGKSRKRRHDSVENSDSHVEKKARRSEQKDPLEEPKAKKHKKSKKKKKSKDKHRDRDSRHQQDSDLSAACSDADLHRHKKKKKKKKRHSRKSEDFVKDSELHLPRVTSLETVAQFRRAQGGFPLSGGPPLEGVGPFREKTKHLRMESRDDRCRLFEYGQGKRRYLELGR
Sequence of UniProt Q9Y5K5 (Q9Y5K5 whole entry): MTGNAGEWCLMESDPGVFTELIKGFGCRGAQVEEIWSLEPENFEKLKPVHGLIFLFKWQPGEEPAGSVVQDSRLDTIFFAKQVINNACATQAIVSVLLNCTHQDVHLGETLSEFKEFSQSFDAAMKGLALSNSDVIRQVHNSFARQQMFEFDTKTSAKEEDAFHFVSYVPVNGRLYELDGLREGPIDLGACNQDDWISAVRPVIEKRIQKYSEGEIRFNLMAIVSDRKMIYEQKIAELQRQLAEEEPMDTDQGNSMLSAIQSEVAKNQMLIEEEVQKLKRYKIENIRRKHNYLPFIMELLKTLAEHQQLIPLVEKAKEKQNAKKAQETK
Sequence of UniProt P45974 (P45974 whole entry): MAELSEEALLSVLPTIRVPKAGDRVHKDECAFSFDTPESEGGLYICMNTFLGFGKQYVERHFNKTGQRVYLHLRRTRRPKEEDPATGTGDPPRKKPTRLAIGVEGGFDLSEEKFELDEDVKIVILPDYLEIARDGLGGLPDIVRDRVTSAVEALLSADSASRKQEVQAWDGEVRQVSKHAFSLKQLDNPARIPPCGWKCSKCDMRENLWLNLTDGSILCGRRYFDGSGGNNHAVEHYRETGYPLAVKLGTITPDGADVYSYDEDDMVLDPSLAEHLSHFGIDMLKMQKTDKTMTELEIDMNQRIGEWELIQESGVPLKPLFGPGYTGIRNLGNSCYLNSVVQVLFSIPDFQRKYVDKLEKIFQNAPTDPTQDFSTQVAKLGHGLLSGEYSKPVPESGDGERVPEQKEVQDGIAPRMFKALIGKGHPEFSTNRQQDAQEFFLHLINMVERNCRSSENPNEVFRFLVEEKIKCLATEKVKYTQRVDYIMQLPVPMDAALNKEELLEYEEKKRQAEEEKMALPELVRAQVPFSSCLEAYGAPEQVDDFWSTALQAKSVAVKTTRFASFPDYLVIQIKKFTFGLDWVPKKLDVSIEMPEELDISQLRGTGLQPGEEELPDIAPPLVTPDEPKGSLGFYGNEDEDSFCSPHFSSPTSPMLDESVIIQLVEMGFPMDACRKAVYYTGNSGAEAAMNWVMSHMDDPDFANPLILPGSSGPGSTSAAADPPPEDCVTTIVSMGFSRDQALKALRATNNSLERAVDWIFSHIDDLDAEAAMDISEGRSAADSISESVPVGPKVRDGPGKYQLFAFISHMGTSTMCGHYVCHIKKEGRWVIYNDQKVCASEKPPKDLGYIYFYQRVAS
Sequence of UniProt Q14694 (Q14694 whole entry): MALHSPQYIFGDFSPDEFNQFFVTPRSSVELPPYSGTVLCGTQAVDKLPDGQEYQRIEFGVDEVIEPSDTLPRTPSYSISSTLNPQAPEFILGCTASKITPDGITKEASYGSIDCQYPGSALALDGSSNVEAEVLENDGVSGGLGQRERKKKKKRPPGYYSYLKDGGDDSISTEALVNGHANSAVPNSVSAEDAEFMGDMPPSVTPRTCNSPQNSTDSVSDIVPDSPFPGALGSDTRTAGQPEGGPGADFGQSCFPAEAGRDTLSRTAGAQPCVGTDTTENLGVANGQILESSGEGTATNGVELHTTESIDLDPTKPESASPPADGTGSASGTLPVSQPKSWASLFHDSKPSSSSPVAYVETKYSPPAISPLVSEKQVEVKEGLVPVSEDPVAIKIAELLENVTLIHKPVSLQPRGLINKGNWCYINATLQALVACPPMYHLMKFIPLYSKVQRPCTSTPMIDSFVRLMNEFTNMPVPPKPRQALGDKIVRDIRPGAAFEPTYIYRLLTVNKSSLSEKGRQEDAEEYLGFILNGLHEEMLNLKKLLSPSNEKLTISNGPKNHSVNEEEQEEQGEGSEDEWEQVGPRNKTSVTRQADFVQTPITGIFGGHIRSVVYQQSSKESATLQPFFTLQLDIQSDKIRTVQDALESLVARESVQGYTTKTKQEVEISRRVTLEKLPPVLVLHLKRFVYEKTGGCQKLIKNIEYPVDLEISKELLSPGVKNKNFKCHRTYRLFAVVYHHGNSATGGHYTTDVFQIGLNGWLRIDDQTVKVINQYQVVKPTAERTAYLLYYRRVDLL
Sequence of UniProt P15374 (P15374 whole entry): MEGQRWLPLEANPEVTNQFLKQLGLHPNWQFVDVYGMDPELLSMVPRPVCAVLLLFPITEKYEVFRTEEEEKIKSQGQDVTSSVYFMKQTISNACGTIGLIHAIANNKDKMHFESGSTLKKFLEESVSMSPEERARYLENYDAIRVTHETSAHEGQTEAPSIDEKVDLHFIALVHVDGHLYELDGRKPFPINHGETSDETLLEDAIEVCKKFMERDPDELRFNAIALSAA
Sequence of UniProt Q96JH7 (Q96JH7 whole entry): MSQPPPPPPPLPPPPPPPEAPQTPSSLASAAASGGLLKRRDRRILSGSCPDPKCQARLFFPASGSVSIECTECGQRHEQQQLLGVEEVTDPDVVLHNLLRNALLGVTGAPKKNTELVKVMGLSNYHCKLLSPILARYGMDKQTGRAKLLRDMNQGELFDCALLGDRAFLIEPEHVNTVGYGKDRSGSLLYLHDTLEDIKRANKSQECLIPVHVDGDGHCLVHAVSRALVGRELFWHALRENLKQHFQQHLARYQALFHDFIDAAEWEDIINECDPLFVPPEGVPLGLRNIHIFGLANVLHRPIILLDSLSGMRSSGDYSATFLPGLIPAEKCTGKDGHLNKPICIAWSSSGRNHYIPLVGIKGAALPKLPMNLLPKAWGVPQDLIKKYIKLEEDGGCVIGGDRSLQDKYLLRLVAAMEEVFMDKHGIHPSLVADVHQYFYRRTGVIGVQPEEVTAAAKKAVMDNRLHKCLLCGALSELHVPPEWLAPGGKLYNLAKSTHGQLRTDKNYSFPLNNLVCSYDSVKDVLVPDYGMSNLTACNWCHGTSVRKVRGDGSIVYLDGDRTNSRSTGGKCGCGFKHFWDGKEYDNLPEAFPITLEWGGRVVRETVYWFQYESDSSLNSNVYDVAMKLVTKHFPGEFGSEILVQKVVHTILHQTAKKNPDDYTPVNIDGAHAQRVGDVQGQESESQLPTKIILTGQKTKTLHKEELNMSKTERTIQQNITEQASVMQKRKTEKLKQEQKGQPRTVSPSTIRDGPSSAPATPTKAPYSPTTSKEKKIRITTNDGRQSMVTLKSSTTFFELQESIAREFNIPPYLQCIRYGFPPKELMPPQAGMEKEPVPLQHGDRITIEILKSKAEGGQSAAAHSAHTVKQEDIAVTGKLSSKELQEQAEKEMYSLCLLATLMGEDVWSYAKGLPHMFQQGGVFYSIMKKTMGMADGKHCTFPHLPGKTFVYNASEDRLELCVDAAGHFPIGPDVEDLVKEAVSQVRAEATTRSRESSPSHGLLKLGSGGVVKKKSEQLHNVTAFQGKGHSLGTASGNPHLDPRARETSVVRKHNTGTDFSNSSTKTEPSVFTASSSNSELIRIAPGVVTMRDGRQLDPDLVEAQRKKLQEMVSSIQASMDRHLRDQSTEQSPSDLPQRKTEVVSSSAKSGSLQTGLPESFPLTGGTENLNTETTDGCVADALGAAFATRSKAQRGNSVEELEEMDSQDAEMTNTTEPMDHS

| Target | log2 ratio of Biotin-Ahx-Ub-VS probe labelling |
| --- | --- |
| USP10 (UniProt Q14694) | -0.166 (inactive) |
| COPS5 (UniProt Q92905) | 0.136 (inactive) |
| UCHL3 (UniProt P15374) | -0.332 (inactive) |
| USP14 (UniProt P54578) | -0.385 (inactive) |
| USP5 (UniProt P45974) | 0.084 (inactive) |
| VCPIP1 (UniProt Q96JH7) | -0.309 (inactive) |
| UCHL5 (UniProt Q9Y5K5) | -0.2 (inactive) |
| USP42 (UniProt Q9H9J4) | -0.224 (inactive) |

Same assay, conditions: compound concentration: 200uM; treatment time: 3 h

| Target | log2 ratio of Biotin-Ahx-Ub-VS probe labelling |
| --- | --- |
| USP10 (UniProt Q14694) | -0.00161 (inactive) |
| COPS5 (UniProt Q92905) | -0.0875 (inactive) |
| UCHL3 (UniProt P15374) | -0.337 (inactive) |
| USP14 (UniProt P54578) | -0.604 (inactive) |
| USP5 (UniProt P45974) | 0.198 (inactive) |
| VCPIP1 (UniProt Q96JH7) | -0.285 (inactive) |
| UCHL5 (UniProt Q9Y5K5) | -0.0949 (inactive) |
| USP42 (UniProt Q9H9J4) | 0.0756 (inactive) |

— the supplement of paper PMC11732987, “Enantioselective OTUD7B fragment discovery through chemoproteomics screening and high-throughput optimisation” (Communications Chemistry, 2025)
